Data: PubChem BioAssay AID1508621 (National Center for Advancing Translational Sciences (NCATS), 2021)
Records with an inconclusive call do not appear. Calls of active or inactive are those of the source. Calls follow the shape of the dose curve; as a rule, active = well fitted inhibition curve with a large enough effect; inconclusive = small, poorly fitted or top-dose-only effect; inactive = no such curve, though single readings can be large or run the other way.

Assay: Confirmatory qHTS for Identification of Small Molecule Inhibitors of Huntingtin Promoter Activity; also: nearly all actives have a fitted effect of over 65% in size;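 as to activity change, negative = inhibition: 0% = vehicle control and -100% = zero luminescence signal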
Details: HEK293 HTT promoter firefly luciferase reporter, 24 h; series mostly up to 57.5 µM; activity change, negative = inhibition: at the top concentration
Method in brief: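 Plated reporter HEK293 cells (24 h) received library compounds at up to 57.5 uM final or 50 uM PTC124, incubated 24 h at 37C; firefly luciferase luminescence was then recorded with Dual-Glo reagent.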
Potency is read from the fitted curve at half-maximal effect.

Activity change, negative = inhibition, inactive:
Cn1c(=O)n(C)c2cc(NS(=O)(=O)c3ccccc3)c(NCc3ccccc3)cc21 4.2%, CC(C)c1ccc(C2=CC(c3cccc(Cl)c3)n3c(nc4ccccc43)N2)cc1 (stereo not given) -47.6%, COc1ccc(C(C)n2c(C)c3c(C)nnc(C)c3c2C)cc1 (stereo not given) -20.6%, CSc1ccc(/C=C/c2nc3ccccc3n2S(=O)(=O)c2ccc(F)c(C)c2)cc1 -51.1%, COc1ccc([C@@H]2CNC(=O)C2)cc1OC1CCCC1 -7.15%, Cc1cc(C)cc(NC(=O)Nc2cccs2)c1 -0.991%, Cc1cccc(CSc2cn(CC(=O)N3CCOCC3)c3ccccc23)c1 46.6%, Cc1ccc(NC(=O)c2ccc(C)c(S(=O)(=O)N3CCCCCC3)c2)cc1 -22.9%, CCN(CC)CCNC(=O)c1c(C)[nH]c(C=C2C(=O)Nc3ccc(F)cc32)c1C 2.34% [at 115 µM]

Potency, active:
C[n+]1cc2c3c(ccc2c2ccc4cc5c(cc4c21)OCO5)OCO3 5.86 µM, COc1ccc(N2CCN(C(=O)c3ccc4c(=O)n(CCc5ccc(OC)c(OC)c5)c(=O)[nH]c4c3)CC2)cc1 12 µM, CCOc1ccc(S(=O)(=O)N(C(C)=O)c2ccc3oc(C)c(C(=O)OC)c3c2)cc1 4.78 µM, CC(=O)c1cccc(NS(=O)(=O)c2cccc(S(=O)(=O)c3ccc(Br)cc3)c2)c1 26.9 µM, Cc1cc(Nc2cccc(C(F)(F)F)c2)nc2ccc(NC(=O)c3cccnc3)cc12 19 µM, O=S(=O)(c1ccc(-c2csc(=Nc3ccc(OC(F)(F)Cl)cc3)n2CCCO)cc1)N1CCCC1 1.9 µM
